A3G deaminase: APOBEC3G (human) deaminase inhibition. Q9HC16. recombinant A3G, ssDNA deamination FAM/TAMRA fluorescence. inhibition, % at 20 µM. actives 0.28% (n = 330,000);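 active = inhibition of at least 40% at 20 µM, with no more than 30% in the related APOBEC3A deaminase screen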
Target sequence (Q9HC16 whole entry, looked up): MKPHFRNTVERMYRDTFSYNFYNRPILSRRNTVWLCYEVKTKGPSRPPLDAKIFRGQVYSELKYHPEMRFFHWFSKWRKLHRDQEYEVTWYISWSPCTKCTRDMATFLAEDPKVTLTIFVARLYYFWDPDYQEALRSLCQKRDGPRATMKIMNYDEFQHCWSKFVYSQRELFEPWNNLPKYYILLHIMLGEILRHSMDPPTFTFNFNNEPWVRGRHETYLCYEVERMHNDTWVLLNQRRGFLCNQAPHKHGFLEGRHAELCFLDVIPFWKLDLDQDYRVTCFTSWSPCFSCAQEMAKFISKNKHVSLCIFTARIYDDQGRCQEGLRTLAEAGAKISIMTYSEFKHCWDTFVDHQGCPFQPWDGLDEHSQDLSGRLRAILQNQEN
esBAF inh: SWI/SNF esBAF complex inhibition; actives 2% (n = 350,000); mouse ES cells, Bmi1-luciferase knock-in reporter, 24 h; 100% = twice the neutral-well signal; reporter increase, % at 12.5 µM; AID 602393; in the data active = activation above about 40%;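 also: a rise in the Bmi1 reporter signal indicates esBAF inhibition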
Wnt act: Wnt/beta-catenin pathway activation; activation, % at 9.35 µM; Wnt/beta-catenin reporter cell assay, activator, plate reader; actives 1.2% (n = 300,000); in the data active = activation above about 30%, passing the limit was not always enough
A3A deaminase: human APOBEC3A DNA deaminase inhibition; P31941; recombinant A3A, FAM/TAMRA ssDNA deamination fluorescence; inhibition, % at 20 µM; actives 0.41% (n = 330,000);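 active = at least 40% inhibition at 20 µM here, with at most 30% in a related deaminase screen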
MITF TRPM1 HTS: increases MITF-driven TRPM1 promoter luciferase signal; SK-MEL-5 TRPM1-promoter luciferase, 24 h; % of positive control, neutral wells = 0; activation, % at 12.5 µM; actives 0.75% (n = 300,000); AID 588334;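 active = mean activation of at least 80% with every replicate also reaching 80%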
PHOSPHO1 block: PHOSPHO1 (human) inhibition. Q8TCT1. recombinant PHOSPHO1, absorbance phosphatase assay. inhibition, % at 13.3 µM. actives 1.1% (n = 290,000). AID 1565; in the data active = inhibition above about 60%
Target sequence (Q8TCT1 whole entry, looked up): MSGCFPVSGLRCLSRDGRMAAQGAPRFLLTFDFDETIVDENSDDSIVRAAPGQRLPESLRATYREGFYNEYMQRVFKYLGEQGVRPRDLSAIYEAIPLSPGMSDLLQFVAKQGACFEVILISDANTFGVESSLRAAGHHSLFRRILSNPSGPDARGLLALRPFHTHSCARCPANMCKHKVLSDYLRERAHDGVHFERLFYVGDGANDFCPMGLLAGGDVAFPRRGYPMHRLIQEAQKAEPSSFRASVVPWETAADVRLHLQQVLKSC
Numbers stand for hits; – = inactive; ? = inconclusive; · = no result shown. Sampled rows, rich in hits. Any-hit rate of the full collection: about 3.6%.

SMILES	A3G deaminase	esBAF inh	Wnt act	A3A deaminase	MITF TRPM1 HTS	PHOSPHO1 block
Cc1ccc(-n2c(=O)c3c4c(sc3n3c(=S)[nH]nc23)CCC4)cc1	–	–	–	–	·	–
N#CC1=C(S)N=C(N)C(c2nc(-c3ccccc3)cs2)C12CCCCC2 (stereo unspecified)	–	–	·	–	–	63.7
O=C(Nc1ccc(Br)cn1)c1ccc2ccccc2c1	–	56	–	–	·	–
Cc1ccc(-c2cc(-c3ccccc3)c3c(N)c(S(C)(=O)=O)sc3n2)cc1	–	–	–	–	–	82
CC(=O)Nc1ccc(S(=O)(=O)Nc2nc3ccccc3nc2Sc2nncn2C)cc1	–	44.3	–	–	–	–
Cc1ccc(C(=O)Nc2nc3c(s2)CCCC3)o1	–	–	57	–	–	–
CO[C@H]1CN(C)C(=O)c2cc(C#N)ccc2OC[C@H]2O[C@@H](CC[C@H]2OC)CCN(C)C(=O)[C@@H]1C	·	–	·	·	·	·
COc1ccccc1Nc1nc(N)nc(-c2oc3ccccc3c2C)n1	–	–	·	–	·	–
CCCNC(=O)Nc1ccc2c(c1)C(=O)N(C)C[C@@H](OC)[C@@H](C)CN(CC1CCCC1)[C@H](C)CO2	·	–	·	·	·	·
CSc1nc(-c2ccc(Cl)cc2)nn1S(=O)(=O)c1ccc(Cl)cc1	–	47	–	–	·	–
CC(C)NC(=O)Nc1ccc2c(c1)C(=O)N([C@H](C)CO)C[C@H](C)[C@H](CN(C)Cc1ccccc1)OCCCC[C@H](C)O2	·	–	·	·	·	·
CC(C)OC(=O)/C(=C\c1ccc2c(c1)c1ccccc1n2C)NC(=O)c1ccccc1	–	76	·	–	–	–
Cc1c(Nc2nc3ccccc3nc2NS(=O)(=O)c2ccccc2)c(=O)n(-c2ccccc2)n1C	–	–	–	–	–	–
CCc1ccc(C(=O)Nc2cc(C)on2)o1	–	51.2	–	–	–	–
Oc1c(C=Nc2ccccc2Cl)[nH]c2ccccc12	–	–	–	–	–	63
C[C@H](CO)N1C[C@H](C)[C@H](CN(C)Cc2ccncc2)OCCCC[C@H](C)Oc2ccc(NS(=O)(=O)c3ccccc3)cc2C1=O	·	–	·	·	·	·
CC(C)(C)OC(=O)C[C@H]1C/C=C\C[C@@H](CC(=O)N[C@@H](CO)Cc2ccccc2)C(=O)N2CCC[C@H]2COC1=O	–	–	–	–	–	·
COc1ccc(Cc2nc(-c3ccncc3)no2)cc1	–	·	–	–	–	–
O=C(N[C@H]1CC[C@H](CCn2cc(Cc3ccccc3)nn2)O[C@H]1CO)c1cnccn1	·	–	·	·	·	·
CCOC(=O)c1nn(-c2ccc3ccccc3c2)cc1O	–	51	?	–	133	–
Cc1ccc(/C=C/c2nnc(-c3cccs3)o2)cc1	–	–	–	–	–	–
COc1ccc(C(=O)Nc2cc(C)on2)cc1	–	–	46.9	–	–	–
CCCCC(=O)Nc1nc(C)c(-c2csc(Nc3cc(Cl)ccc3OC)n2)s1	–	–	–	–	–	98.7
CN(CCC#N)C(=O)CSc1ncnc2sc(-c3ccccc3)cc12	–	·	–	–	–	–
COc1ccccc1NC(=O)C(C)OC(=O)/C=C/c1ccc2ccccc2n1 (stereo unspecified)	–	·	–	–	–	·
SMILES	A3G deaminase	esBAF inh	Wnt act	A3A deaminase	MITF TRPM1 HTS	PHOSPHO1 block
COc1ccccc1CCN=C(N)NS(=O)(=O)c1ccccc1F	–	–	–	–	–	66
CCSc1nnc(NC(=O)c2cccc(OCc3c(C)noc3C)c2)s1	–	–	·	–	·	–
C/C(=N\Nc1nncc2ccccc12)c1ccc(C(C)(C)C)cc1	–	49	·	–	·	–
COc1cc(OC)cc(C(=O)Nc2ccc3nc4n(c(=O)c3c2)CCCCC4)c1	–	53	–	–	–	–
C[C@@H]1CN([C@H](C)CO)S(=O)(=O)c2ccc(C#Cc3cccc(F)c3)cc2O[C@H]1CN(C)C	·	–	·	·	·	·
COc1cccc2sc3ccc(C#Cc4ccc(N)cc4)cc3c(=O)c12	–	61.2	36.9	–	102.4	–
CC(=O)n1nc(-c2ccco2)nc1SCc1ccccc1	–	55.1	·	–	–	–
O=[N+]([O-])c1cccc(-c2ccc(/C=N/n3c(-c4ccccc4)n[nH]c3=S)o2)c1	·	·	–	·	–	–
CC(C)Oc1ccc(CNC(=S)N/N=C/c2ccc([N+](=O)[O-])cc2)cc1	–	–	–	–	–	73.6
COc1ccc2c(c1OC)C(=O)N(c1cccc(C(F)(F)F)c1)C2	–	46	·	–	121	–
CCC(=O)/C=C1\Sc2ccc(OC)cc2N1CCO	–	–	·	–	·	–
Cc1cc(C(=O)Nc2cccc3c2O[C@@H](CN(C)Cc2ccc(Cl)c(Cl)c2)[C@@H](C)CN([C@@H](C)CO)C3=O)n(C)n1	·	–	·	·	·	·
O=C(NC(=S)Nc1nc2ccccc2s1)c1ccco1	–	·	53	–	–	–
C[C@@H]1CCCCO[C@H](CN(C)C(=O)CCCN(C)C)[C@@H](C)CN([C@H](C)CO)C(=O)c2cc(NS(=O)(=O)c3ccc(F)cc3)ccc2O1	·	–	·	·	·	·
Nc1ccc2cc3ccccc3cc2c1	·	48.5	–	·	?	·
CCc1ccc(NC(=O)Nc2cccc(OC)c2)cc1	–	62.1	–	–	–	–
C[C@@H]1CN([C@@H](C)CO)C(=O)c2cc(NS(C)(=O)=O)ccc2O[C@@H](C)CCCCO[C@@H]1CN(C)C(=O)CCC(F)(F)F	·	–	·	·	·	·
C[C@@H]1CCCCO[C@H](CN(C)C(=O)NC2CCCCC2)[C@@H](C)CN([C@@H](C)CO)C(=O)c2cc(NC(=O)Cc3ccccc3)ccc2O1	·	–	·	·	·	·
S=C(Nc1ccc2nsnc2c1)N1CCCC1	–	81	–	–	–	–
COc1ccc(C2C(CC(=O)O)=C(Nc3ccccc3)C(=O)N2c2ccccc2)cc1 (stereo unspecified)	–	54	43	–	–	–
CSCCC(NC(=O)c1cc(C)oc1C)C(=O)O (stereo unspecified)	–	–	–	–	·	90
CC(C)n1nnnc1SCC(=O)N1N=C(c2cccs2)CC1c1cccs1 (stereo unspecified)	–	71	–	–	–	·
O=C(Cc1ccccn1)N[C@@H]1CC[C@H](CCn2cc(-c3ccccc3)nn2)O[C@H]1CO	·	–	·	·	·	·
CC1CCc2nc(/C(C#N)=C/c3cccnc3)sc2C1 (stereo unspecified)	–	·	·	–	85	–
CCOC(=O)c1sc(-c2ccc(OC)cc2)cc1N	–	76	·	–	99	–
SMILES	A3G deaminase	esBAF inh	Wnt act	A3A deaminase	MITF TRPM1 HTS	PHOSPHO1 block
COc1ccc(CNc2nccs2)cc1OC	–	–	–	–	–	–
Cc1cc(/C=N/Nc2ccc([N+](=O)[O-])cn2)c(C)n1-c1ccccc1	–	·	·	–	–	–
CC(C)[C@H](N)c1nnc(SCc2ccc(Cl)cc2)o1	–	–	–	–	–	–
Oc1ccc(/C=N/N2CCCCC2)cc1O	–	–	–	–	–	–
Cc1noc(C)c1S(=O)(=O)N(C)C[C@@H]1OCCCC[C@H](C)Oc2ccc(N(C)C)cc2C(=O)N([C@H](C)CO)C[C@@H]1C	·	–	·	·	·	·
CCCNC(=O)N[C@H]1CC[C@@H](CC(=O)NCCc2ccccc2)O[C@H]1CO	·	–	·	·	·	·
COc1ccccc1-c1nc(SCc2ccccn2)n[nH]1	–	59.5	–	–	–	–
Clc1ccc(Cc2nc(-c3ccncc3)no2)cc1	–	·	–	–	–	–

Screens: PubChem BioAssay, several laboratories
